A selection: hits, their analogues and other compounds. The true share with any hit is near 1.1%.
MOR-DOR ag – OPRM1-OPRD1 heterodimerization agonism; P35372+P41143; cells, luminescence; activation, % at 9.3 µM; 340,000 compounds, 0.3% hits; AID 504326; in the data active means activation above about 18%;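 further: 0% = vehicle-treated cells and 100% = reference agonist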
HTR5A ag ctr – counter-screen for OPRM1-OPRD1 agonists: human HTR5A agonism; HTR5A agonist assay, luminescence, cell-based; activation, % at 9.3 µM; 340,000 compounds, 0.61% hits; AID 504692; in the data active means activation mostly above about 9.5%, no sharp cut-off; inactive means mostly below about 7.6%;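 further: 0% = cells with vehicle only and 100% = reference agonist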
Target sequence (P47898 whole entry, looked up): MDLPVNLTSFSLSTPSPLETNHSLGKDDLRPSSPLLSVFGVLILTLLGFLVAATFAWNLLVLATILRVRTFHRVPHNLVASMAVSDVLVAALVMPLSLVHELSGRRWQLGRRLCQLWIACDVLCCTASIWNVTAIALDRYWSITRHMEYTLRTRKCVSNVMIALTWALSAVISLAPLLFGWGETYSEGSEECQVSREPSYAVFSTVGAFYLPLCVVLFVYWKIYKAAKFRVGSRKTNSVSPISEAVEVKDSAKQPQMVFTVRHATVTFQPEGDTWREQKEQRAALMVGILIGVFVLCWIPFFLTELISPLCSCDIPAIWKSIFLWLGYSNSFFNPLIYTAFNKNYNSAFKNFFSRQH
HTR5A inv ctr – HTR5A inverse agonism, opioid heterodimer counter-screen. P47898. inhibition, % at 9.3 µM. HTR5A cell line, luminescence. 340,000 compounds, 0.083% hits; in the data active means inhibition mostly above about 23%, no sharp cut-off; inactive means mostly below about 18%;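 further: 0% = cells with DMSO and 100% = no-cell wells with DMSO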
MOR-DOR inv ag – inverse agonists of human mu-delta opioid receptor heterodimerization; P35372+P41143; 340,000 compounds, 0.21% hits; cell-based MOR-DOR heterodimer luminescence, inverse agonism; inhibition, % at 9.3 µM; AID 504357; in the data active means inhibition above about 22%, passing the limit was not always enough;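 further: 0% = cells with DMSO and 100% = wells without cells with DMSO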
* hit, by the source's call.

Results for CCn1c(C)nc2cc(C(=O)N/N=C(\C)c3ccccc3O)ccc21 ?
MOR-DOR ag: -2; HTR5A ag ctr: 10*; HTR5A inv ctr: -26; MOR-DOR inv ag: 8

What do the screens show for `CCOC(=O)c1sc(N(Cc2ccccc2)C(=O)COC(=O)c2ccc(O)cc2)nc1C`?
MOR-DOR ag: 14; HTR5A ag ctr: 11*; HTR5A inv ctr: -40; MOR-DOR inv ag: -74

What do the screens show for `C#CCOCCOCCOCCNc1nc(N2CCN(C(=O)CCCCCCCCCCNC(=O)[C@H](CO)n3cc(CCCSC)nn3)CC2)nc(N2CCN(C(=O)CCCCCCCCCCNC(=O)[C@H](CO)n3cc(CCCSC)nn3)CC2)n1`?
MOR-DOR ag: -4; HTR5A ag ctr: 1; HTR5A inv ctr: -3; MOR-DOR inv ag: 24

What do the screens show for `CCN(CC)S(=O)(=O)c1ccc(C(=O)Nc2cccc(C)c2)cc1`?
MOR-DOR ag: 1; HTR5A ag ctr: 2; HTR5A inv ctr: 0; MOR-DOR inv ag: -6

How did Cc1ccc2sc(N(CCCN(C)C)C(=O)c3ccc(S(=O)(=O)N4CCOCC4)cc3)nc2c1C do in these assays?
MOR-DOR ag: -3; HTR5A ag ctr: 0; HTR5A inv ctr: 0; MOR-DOR inv ag: 15

What do the screens show for `COC(=O)c1cc(-c2ccc(Br)cc2)n[nH]1`?
MOR-DOR ag: 0; HTR5A ag ctr: 4; HTR5A inv ctr: -11; MOR-DOR inv ag: -2

Results for CC(C)CC1(C)NC(=O)N(CC(=O)N2C(C)CCCC2C)C1=O (stereo not drawn) ?
MOR-DOR ag: -2; HTR5A ag ctr: 13*; HTR5A inv ctr: 3; MOR-DOR inv ag: 8

What do the screens show for `CCc1nc(N)c(C#N)c(-c2cccn2C)c1C`?
MOR-DOR ag: -3; HTR5A ag ctr: 0; HTR5A inv ctr: -19; MOR-DOR inv ag: 15

Results for CSc1ncccc1C(=O)Nc1ccccc1N1CCOCC1 ?
MOR-DOR ag: -2; HTR5A ag ctr: -6; HTR5A inv ctr: 14; MOR-DOR inv ag: 8

How did Cc1ccc(NC(=O)Cn2c(O)c(N=NS(=O)(=O)c3ccc(C)cc3)c3ccccc32)cc1 do in these assays?
MOR-DOR ag: -9; HTR5A ag ctr: 5; HTR5A inv ctr: -14; MOR-DOR inv ag: 53*

What do the screens show for `CCOC(=O)N1CCN(S(=O)(=O)N2CCCC(C(=O)NCCc3ccccc3)C2)CC1` (stereo not drawn)?
MOR-DOR ag: -2; HTR5A ag ctr: -1; HTR5A inv ctr: 15; MOR-DOR inv ag: 12

What do the screens show for `Cc1sc(NC(=S)Nc2ccc(F)cc2)c(C(N)=O)c1C`?
MOR-DOR ag: -1; HTR5A ag ctr: -5; HTR5A inv ctr: 12; MOR-DOR inv ag: 4

Results for Cc1c(NC(=O)c2ccc3c(c2)C(=O)N(CC2CCCO2)C3=O)cccc1C(=O)O (stereo not drawn) ?
MOR-DOR ag: 0; HTR5A ag ctr: 10*; HTR5A inv ctr: -10; MOR-DOR inv ag: 3

How did CN(C(=O)COC(=O)c1ccccc1Cc1ccccc1)c1c(N)n(Cc2ccccc2)c(=O)[nH]c1=O do in these assays?
MOR-DOR ag: -2; HTR5A ag ctr: -7; HTR5A inv ctr: 18; MOR-DOR inv ag: 13

What do the screens show for `CCN(CC)c1ccc(/C=N/NC(=S)NCc2ccccc2)cc1`?
MOR-DOR ag: 2; HTR5A ag ctr: 14*; HTR5A inv ctr: 8; MOR-DOR inv ag: -13

Results for CN1CCN(c2ccccc2NC(=O)c2ccc(-c3cccc(Cl)c3)o2)CC1 ?
MOR-DOR ag: 62*; HTR5A ag ctr: -2; HTR5A inv ctr: -16; MOR-DOR inv ag: -335

How did O=C(CNc1cccc(S(=O)(=O)N2CCCC2)c1)Nc1cccc(F)c1 do in these assays?
MOR-DOR ag: 1; HTR5A ag ctr: 6; HTR5A inv ctr: -12; MOR-DOR inv ag: -6

How did CCc1nnc2cccc(Cl)n12 do in these assays?
MOR-DOR ag: -4; HTR5A ag ctr: 3; HTR5A inv ctr: -9; MOR-DOR inv ag: 19

How did CC(=O)c1ccc(Cc2ccccc2)cc1 do in these assays?
MOR-DOR ag: 0; HTR5A ag ctr: 0; HTR5A inv ctr: 15; MOR-DOR inv ag: 3

What do the screens show for `COc1ccccc1NC(=O)CS(=O)(=O)c1cccc2nsnc12`?
MOR-DOR ag: -2; HTR5A ag ctr: 12*; HTR5A inv ctr: 34; MOR-DOR inv ag: 9

What do the screens show for `O=C(/C=C/c1ccccc1)NCCS(=O)(=O)N1CCN(c2ccccc2F)CC1`?
MOR-DOR ag: 1; HTR5A ag ctr: 0; HTR5A inv ctr: 9; MOR-DOR inv ag: -8

Results for O=C(Nc1cccc(C(F)(F)F)c1)c1cc(-c2ccco2)on1 ?
MOR-DOR ag: 4; HTR5A ag ctr: 4; HTR5A inv ctr: 3; MOR-DOR inv ag: -25

Results for Cc1c(CCOC(=O)C23CC4CC(CC(C)(C4)C2)C3)sc[n+]1CC(=O)c1ccccc1 ?
MOR-DOR ag: -1; HTR5A ag ctr: 2; HTR5A inv ctr: -5; MOR-DOR inv ag: 5

What do the screens show for `COc1cccc(/C=N/NC(=O)CCn2c3ccccc3c3ccccc32)c1`?
MOR-DOR ag: 4; HTR5A ag ctr: 12*; HTR5A inv ctr: -21; MOR-DOR inv ag: -23

What do the screens show for `c1ccc2c(c1)Oc1ccccc1S2`?
MOR-DOR ag: -3; HTR5A ag ctr: 13*; HTR5A inv ctr: -52; MOR-DOR inv ag: 17

What do the screens show for `CCc1ccc(S(=O)(=O)c2nnn3c2nc(NCCNC(C)=O)c2ccccc23)cc1`?
MOR-DOR ag: 2; HTR5A ag ctr: 11*; HTR5A inv ctr: -27; MOR-DOR inv ag: -14

How did N/C(=N\OC(=O)c1ccc(Cl)cc1)c1cccnc1 do in these assays?
MOR-DOR ag: 9; HTR5A ag ctr: 14*; HTR5A inv ctr: -23; MOR-DOR inv ag: -55

Results for Cn1cccc1C(C#N)(CC#N)c1cccc(F)c1C#N (stereo not drawn) ?
MOR-DOR ag: -3; HTR5A ag ctr: 0; HTR5A inv ctr: 0; MOR-DOR inv ag: 12

What do the screens show for `O=[n+]1c2c(n([O-])c3cc(F)c(N4CCCC4)cc31)CCC2`?
MOR-DOR ag: -4; HTR5A ag ctr: 4; HTR5A inv ctr: -12; MOR-DOR inv ag: 15

Results for CC(=O)Nc1nnc(SCC(=O)c2ccc(F)cc2)s1 ?
MOR-DOR ag: -2; HTR5A ag ctr: 1; HTR5A inv ctr: -3; MOR-DOR inv ag: 10

How did O=S(=O)(Nc1cccc(-c2nc3cccnc3s2)c1)c1ccc2c(c1)OCCO2 do in these assays?
MOR-DOR ag: 2; HTR5A ag ctr: 13*; HTR5A inv ctr: 2; MOR-DOR inv ag: -12

What do the screens show for `CCOC(=O)N1CCN(C(=O)c2cccc(OC)c2O)CC1`?
MOR-DOR ag: -2; HTR5A ag ctr: -3; HTR5A inv ctr: 8; MOR-DOR inv ag: 10

How did CC(=O)Nc1sc2c(c1C(c1cccs1)N1CCOCC1)CCCC2 (stereo not drawn) do in these assays?
MOR-DOR ag: -1; HTR5A ag ctr: 13*; HTR5A inv ctr: -5; MOR-DOR inv ag: 3

Results for CCC(=O)N1CCc2cc(S(=O)(=O)N3CCCC3)ccc21 ?
MOR-DOR ag: -2; HTR5A ag ctr: 1; HTR5A inv ctr: -13; MOR-DOR inv ag: 9

What do the screens show for `CCC(=O)N1N=C(c2cccc(NS(C)(=O)=O)c2)CC1c1cccs1` (stereo not drawn)?
MOR-DOR ag: -3; HTR5A ag ctr: 14*; HTR5A inv ctr: -38; MOR-DOR inv ag: 16
